# Inconclusive results are not listed. The source made the active and inactive calls. How the source made its calls, unless noted: active means hit-call score of the fitted dose curve at least 0.9, where 1 is the maximum; inactive means score below 0.9.
# How the values were obtained:
# [1] = ATG_PBREM_CIS: Attagene CIS-FACTORIAL HepG2 Assay for human Phenobarbital-responsive Enhancer Module (PBREM) (AID 2282955); conditions: HepG2 PBREM cis-reporter, Attagene multiplexed transcription; actives raise or lower the signal
# Method in brief: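 After a 24 h incubation with test chemical, transfected HepG2 cells yield total RNA; reporter-specific RT-PCR products are fluorescently labelled, HpaI-digested and resolved by capillary electrophoresis against ROX size standards.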
# [2] = molecular target: Paired box protein Pax-6 (Homo sapiens) (UniProt P26367); assay: ATG_Pax6_CIS: Attagene CIS-FACTORIAL HepG2 Assay for human Paired Box 6 (PAX6) (AID 2282956); conditions: HepG2 CIS-FACTORIAL PAX6 reporter transcription, RNA readout; actives raise or lower the signal
# Paired box protein Pax-6 (Homo sapiens), sequence (P26367 whole entry, looked up): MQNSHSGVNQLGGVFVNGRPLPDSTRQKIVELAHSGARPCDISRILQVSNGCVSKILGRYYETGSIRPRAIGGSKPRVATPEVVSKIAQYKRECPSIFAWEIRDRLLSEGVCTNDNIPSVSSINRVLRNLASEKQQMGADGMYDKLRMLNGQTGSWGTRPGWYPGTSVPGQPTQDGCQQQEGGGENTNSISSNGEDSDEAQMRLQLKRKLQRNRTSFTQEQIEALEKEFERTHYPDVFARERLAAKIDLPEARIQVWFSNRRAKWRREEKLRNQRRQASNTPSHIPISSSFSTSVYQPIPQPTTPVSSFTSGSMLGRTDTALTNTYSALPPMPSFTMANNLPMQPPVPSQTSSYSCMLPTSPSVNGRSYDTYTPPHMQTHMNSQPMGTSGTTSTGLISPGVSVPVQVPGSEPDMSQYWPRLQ
# Method in brief: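 DMSO-referenced bidirectional fits of reporter mRNA fluorescence; HepG2 with transient cis-promoter MRTUs, 24 h post-dose, RT-PCR plus capillary electrophoresis detection.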
# [3] = ATG_PXRE_CIS: Attagene CIS-FACTORIAL HepG2 Assay for human Pregnane X Receptor Element (PXRE) (AID 2282957); conditions: HepG2 Attagene CIS-FACTORIAL PXRE reporter, mRNA; actives raise or lower the signal
# Method in brief: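 Using HepG2 transfected with multiple reporter transcription units, endogenous factor-driven transcription was scored as reporter mRNA after 24 h exposure.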
# [4] = ATG_PPRE_CIS: Attagene CIS-FACTORIAL HepG2 Assay for human Peroxisome Proliferator-activated Response Element (PPRE) (AID 2282958); conditions: HepG2 PPRE cis-element reporter, Attagene transcription factor profiling; actives raise or lower the signal
# Method in brief: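 Multiplexed reporter transcription units under cis-regulatory promoters were transfected into HepG2 cells to capture endogenous factor activity. A 24 h incubation preceded RNA isolation and fluorescent RT-PCR fragment analysis.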
# [5] = ATG_RORE_CIS: Attagene CIS-FACTORIAL HepG2 Assay for human RAR-related Orphan Receptor Element (RORE) (AID 2282959); conditions: HepG2 Attagene cis-factorial RORE reporter, mRNA; actives raise or lower the signal
# Method in brief: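 Fluorescence intensity of reporter-specific cDNA fragments, separated by capillary electrophoresis, gives the signal. Source: HepG2 liver cells transiently transfected with cis-element reporters and exposed 24 h; DMSO-normalized bidirectional fit.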
# [6] = ATG_Sox_CIS: Attagene CIS-FACTORIAL HepG2 Assay for human SRY-box transcription factor (SOX) (AID 2282960); conditions: HepG2 Attagene cis-factorial SOX reporter, mRNA; actives raise or lower the signal
# Method in brief: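 After 24 h of chemical treatment, transfected HepG2 reporter cells are lysed for total RNA. Transcript levels come from RT-PCR with labelled primer extension and capillary electrophoresis, analysed bidirectionally versus DMSO.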
# [7] = molecular target: Transcription factor Sp1 (Homo sapiens) (UniProt P08047); assay: ATG_Sp1_CIS: Attagene CIS-FACTORIAL HepG2 Assay for human Specificity Protein 1 (Sp1) (AID 2282961); conditions: HepG2 Sp1 cis-reporter transcription, actives raise or lower the signal
# Transcription factor Sp1 (Homo sapiens), sequence (P08047 whole entry, looked up): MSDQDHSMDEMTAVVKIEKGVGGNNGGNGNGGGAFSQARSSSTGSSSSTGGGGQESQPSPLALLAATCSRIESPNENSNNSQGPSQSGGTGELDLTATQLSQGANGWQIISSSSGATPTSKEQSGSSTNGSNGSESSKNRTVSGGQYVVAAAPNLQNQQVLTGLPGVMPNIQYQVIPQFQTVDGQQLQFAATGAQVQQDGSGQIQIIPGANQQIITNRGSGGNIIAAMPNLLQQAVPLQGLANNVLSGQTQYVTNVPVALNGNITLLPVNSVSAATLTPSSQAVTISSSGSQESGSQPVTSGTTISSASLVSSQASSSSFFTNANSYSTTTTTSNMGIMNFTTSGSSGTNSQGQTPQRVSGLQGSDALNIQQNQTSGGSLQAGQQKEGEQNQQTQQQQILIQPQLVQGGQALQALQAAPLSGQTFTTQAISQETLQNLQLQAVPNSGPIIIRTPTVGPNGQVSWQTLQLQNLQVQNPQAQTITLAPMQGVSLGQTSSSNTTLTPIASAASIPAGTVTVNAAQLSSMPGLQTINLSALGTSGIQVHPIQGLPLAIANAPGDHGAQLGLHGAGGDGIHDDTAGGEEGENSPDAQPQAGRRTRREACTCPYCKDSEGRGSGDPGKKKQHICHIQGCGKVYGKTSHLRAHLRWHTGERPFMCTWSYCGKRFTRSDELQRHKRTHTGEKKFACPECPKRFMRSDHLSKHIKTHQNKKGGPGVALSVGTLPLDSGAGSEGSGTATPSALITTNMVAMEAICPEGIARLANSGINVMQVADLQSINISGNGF
# Method in brief: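 Sp1-driven reporter mRNA, read as capillary electrophoresis fluorescence after RT-PCR, in transiently transfected HepG2 cells dosed for 24 h; signal change in either direction relative to DMSO.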
# [8] = ATG_SREBP_CIS: Attagene CIS-FACTORIAL HepG2 Assay for human Sterol Regulatory Element Binding (SREBP) (AID 2282962); conditions: HepG2 Attagene cis-factorial SREBP reporter, mRNA; actives raise or lower the signal
# Method in brief: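 In this cis-format assay, HepG2 liver cells express reporters controlled by promoter elements responsive to native transcription factors. Exposure lasts 24 h; reporter mRNA fluorescence from capillary electrophoresis gives the signal, fitted bidirectionally against DMSO.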
# [9] = molecular target: Signal transducer and activator of transcription 3 (Homo sapiens) (UniProt P40763); assay: ATG_STAT3_CIS: Attagene CIS-FACTORIAL HepG2 Assay for human Signal Transducer and Activator of Transcription 3 (STAT3) (AID 2282963); conditions: HepG2, Attagene cis-factorial STAT3 reporter transcription; actives raise or lower the signal
# Signal transducer and activator of transcription 3 (Homo sapiens), sequence (P40763 whole entry, looked up): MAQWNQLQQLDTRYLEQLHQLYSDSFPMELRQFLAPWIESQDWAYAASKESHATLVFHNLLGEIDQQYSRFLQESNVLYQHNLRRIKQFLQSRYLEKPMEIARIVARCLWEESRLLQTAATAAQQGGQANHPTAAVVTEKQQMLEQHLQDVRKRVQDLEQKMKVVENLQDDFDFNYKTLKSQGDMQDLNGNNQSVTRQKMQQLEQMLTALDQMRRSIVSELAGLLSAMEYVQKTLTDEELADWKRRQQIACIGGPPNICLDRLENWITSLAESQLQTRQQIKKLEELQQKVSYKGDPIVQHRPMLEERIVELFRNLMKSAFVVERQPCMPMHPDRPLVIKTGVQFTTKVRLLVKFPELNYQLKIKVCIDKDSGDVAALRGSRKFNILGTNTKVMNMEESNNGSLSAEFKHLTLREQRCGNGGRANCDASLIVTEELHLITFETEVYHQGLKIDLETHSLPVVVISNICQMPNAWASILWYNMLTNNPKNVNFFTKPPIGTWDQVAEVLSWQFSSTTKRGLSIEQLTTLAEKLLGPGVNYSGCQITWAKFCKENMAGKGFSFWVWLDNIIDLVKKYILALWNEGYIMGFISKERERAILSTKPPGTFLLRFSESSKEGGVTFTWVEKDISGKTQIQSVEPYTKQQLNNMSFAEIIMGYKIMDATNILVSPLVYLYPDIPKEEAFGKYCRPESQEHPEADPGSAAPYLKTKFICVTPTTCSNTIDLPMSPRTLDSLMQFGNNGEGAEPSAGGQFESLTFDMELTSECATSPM
# Method in brief: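 Uses human liver HepG2 transiently carrying cis-regulated reporter transcription units. Following 24 h dosing, reporter mRNA induction was detected by RT-PCR and capillary electrophoresis, analysed bidirectionally versus DMSO.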
# [10] = ATG_TA_CIS: Attagene CIS-FACTORIAL HepG2 Assay for human TA Basal Promoter (AID 2282964); conditions: HepG2 Attagene CIS-factorial TA basal promoter reporter; actives raise or lower the signal
# Method in brief: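 HepG2 cells transiently transfected with multiple reporter units under cis promoter elements, reporting endogenous transcription factor activity; this endpoint tracks the TA basal promoter as background control. Reporter mRNA after 24 h dosing measured by RT-PCR/capillary electrophoresis; bidirectional fits versus DMSO.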
# [11] = ATG_TCF_b_cat_CIS: Attagene CIS-FACTORIAL HepG2 Assay for human T-Cell-Factor with beta-catenin (TCF/b-cat) (AID 2282965); conditions: HepG2 TCF/beta-catenin cis-reporter transcription, actives raise or lower the signal
# Method in brief: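 In this cis-format system, transfected HepG2 cells report endogenous transcription factor activity. Readout after 24 h exposure is reporter transcript abundance from RT-PCR and capillary electrophoresis, analysed for gain or loss of signal versus DMSO.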
# [12] = ATG_TAL_CIS: Attagene CIS-FACTORIAL HepG2 Assay for human TAL Basal Promoter (AID 2282966); conditions: HepG2 Attagene cis-factorial TAL promoter reporter; actives raise or lower the signal;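 further: background control endpoint measuring basal TAL promoter reporter mRNA not a specific factor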
# Method in brief: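 After 24 hours of chemical exposure, transfected HepG2 cells yielded RNA that was converted to 6-FAM-labelled, HpaI-digested reporter fragments for capillary electrophoresis. Values derive from bidirectional fitting against DMSO controls.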
# [13] = ATG_TGFb_CIS: Attagene CIS-FACTORIAL HepG2 Assay for human Transforming Growth Factor (TGF) (AID 2282967); conditions: HepG2 Attagene CIS TGFb reporter, mRNA transcription; actives raise or lower the signal
# Method in brief: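 HepG2 cells transiently transfected with cis-promoter-driven multiple reporter units measure endogenous TF activity; reporter mRNA quantified at 24 h by RT-PCR, FAM labeling, HpaI digestion and capillary electrophoresis. Bidirectional fit vs DMSO.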
# [14] = ATG_VDRE_CIS: Attagene CIS-FACTORIAL HepG2 Assay for human Vitamin D Receptor Element (VDRE) (AID 2282968); conditions: HepG2 VDRE cis-reporter transcription, actives raise or lower the signal
# Method in brief: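 Transfected HepG2 reporter cells, chemical treatment 24 h. RNA isolated, cDNA amplified with reporter-specific primers, products analysed by capillary electrophoresis. Endpoint fitted in both directions versus DMSO.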
# [15] = molecular target: Estrogen receptor (Homo sapiens) (UniProt P03372); assay: ATG_ERa_TRANS: Attagene TRANS-FACTORIAL HepG2 Assay for human Estrogen Receptor alpha (ERa) (AID 2282970; active means hit-call score of the fitted dose curve at least 0.9, where 1 is the maximum); conditions: HepG2 Attagene TRANS ERa GAL4 reporter, mRNA
# Estrogen receptor (Homo sapiens), sequence (P03372 whole entry, looked up, the tested form may be a part): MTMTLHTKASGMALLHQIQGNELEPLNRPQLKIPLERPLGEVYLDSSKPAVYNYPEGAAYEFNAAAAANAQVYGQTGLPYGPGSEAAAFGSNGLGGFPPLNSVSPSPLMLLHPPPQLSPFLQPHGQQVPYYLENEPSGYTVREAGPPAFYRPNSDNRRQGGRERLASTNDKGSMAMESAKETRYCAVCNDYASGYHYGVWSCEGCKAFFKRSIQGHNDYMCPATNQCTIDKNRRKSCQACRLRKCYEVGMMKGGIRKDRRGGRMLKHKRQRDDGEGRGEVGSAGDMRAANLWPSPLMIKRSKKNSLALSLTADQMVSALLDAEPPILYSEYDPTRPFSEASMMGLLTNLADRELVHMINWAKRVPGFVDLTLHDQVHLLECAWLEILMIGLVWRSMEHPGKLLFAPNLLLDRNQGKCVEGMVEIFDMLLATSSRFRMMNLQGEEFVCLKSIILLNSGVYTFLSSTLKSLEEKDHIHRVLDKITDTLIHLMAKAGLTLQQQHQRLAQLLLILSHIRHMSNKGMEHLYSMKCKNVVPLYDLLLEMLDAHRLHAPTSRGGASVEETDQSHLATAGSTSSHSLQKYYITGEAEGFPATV
# Method in brief: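 Liver-derived HepG2 cells expressing chimeric nuclear receptor-Gal4 proteins from transient transfection were exposed for 24 hours. Gain of reporter mRNA signal versus DMSO, read by capillary electrophoresis of FAM-labelled PCR products, was recorded.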
# [16] = molecular target: X-box-binding protein 1 (Homo sapiens) (UniProt P17861); assay: ATG_Xbp1_CIS: Attagene CIS-FACTORIAL HepG2 Assay for human X-box Binding Protein 1 (XBP1) (AID 2282972); conditions: HepG2 XBP1 cis-element reporter, Attagene multiplex; actives raise or lower the signal
# X-box-binding protein 1 (Homo sapiens), sequence (P17861 whole entry, looked up): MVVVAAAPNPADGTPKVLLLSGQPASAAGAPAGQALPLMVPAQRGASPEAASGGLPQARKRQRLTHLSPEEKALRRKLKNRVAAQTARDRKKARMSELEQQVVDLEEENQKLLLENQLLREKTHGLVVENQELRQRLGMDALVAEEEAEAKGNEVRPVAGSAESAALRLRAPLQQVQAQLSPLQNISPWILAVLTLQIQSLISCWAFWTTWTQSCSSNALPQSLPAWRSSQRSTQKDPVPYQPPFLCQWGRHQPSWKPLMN
# Method in brief: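 Changes in reporter transcript abundance, read by RT-PCR and capillary electrophoresis, reflect endogenous transcription factor activity. Transfected HepG2 cells received compound for 24 hours; DMSO defined baseline for bidirectional analysis.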
# [17] = molecular target: Nuclear receptor subfamily 1 group I member 3 (Homo sapiens) (UniProt Q14994); assay: ATG_CAR_TRANS: Attagene TRANS-FACTORIAL HepG2 Assay for human Constitutive Androstane Receptor (CAR) (AID 2282969; active means hit-call score of the fitted dose curve at least 0.9, where 1 is the maximum;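 further: activators raise reporter mRNA above DMSO so AC50 marks induction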); conditions: HepG2 Attagene TRANS-FACTORIAL CAR reporter
# Nuclear receptor subfamily 1 group I member 3 (Homo sapiens), sequence (Q14994 whole entry, looked up, the tested form may be a part): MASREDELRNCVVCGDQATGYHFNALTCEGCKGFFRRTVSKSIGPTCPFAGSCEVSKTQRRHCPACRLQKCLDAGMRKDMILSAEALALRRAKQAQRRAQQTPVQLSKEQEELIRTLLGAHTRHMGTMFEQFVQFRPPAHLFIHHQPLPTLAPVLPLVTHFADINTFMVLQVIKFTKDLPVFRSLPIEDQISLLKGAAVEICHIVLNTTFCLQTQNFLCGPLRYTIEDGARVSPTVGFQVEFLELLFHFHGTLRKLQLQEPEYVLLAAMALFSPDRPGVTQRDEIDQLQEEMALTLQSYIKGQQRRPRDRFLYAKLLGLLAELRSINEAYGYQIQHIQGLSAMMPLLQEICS
# Method in brief: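 Steps: transient transfection of HepG2 with multiple GAL4-UAS reporter units; 24 h compound incubation; RNA isolation, RT-PCR, 6-FAM primer extension, HpaI digest; capillary electrophoresis. Gain-of-signal relative to DMSO negative control.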
# [18] = ATG_M_19_TRANS: Attagene TRANS-FACTORIAL HepG2 Assay for M19 Transcription Factor (Internal Marker) (AID 2282974; active means hit-call score of the fitted dose curve at least 0.9, where 1 is the maximum); conditions: HepG2 Attagene TRANS-FACTORIAL M19 internal marker reporter
# Method in brief: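 Measured here: internal-marker reporter transcript from HepG2 cells transfected with MRTUs, harvested at 24 h. cDNA PCR products were 6-FAM labelled by primer extension, cut with HpaI for 2 h at 37 C, and resolved by CE.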
# [19] = molecular target: Steroid hormone receptor ERR1 (Homo sapiens) (UniProt P11474); assay: ATG_ERRa_TRANS: Attagene TRANS-FACTORIAL HepG2 Assay for human Estrogen-Related Receptor alpha (ERRa) (AID 2282971; active means hit-call score of the fitted dose curve at least 0.9, where 1 is the maximum); conditions: HepG2 Attagene TRANS reporter, ERRa transactivation
# Steroid hormone receptor ERR1 (Homo sapiens), sequence (P11474 whole entry, looked up, the tested form may be a part): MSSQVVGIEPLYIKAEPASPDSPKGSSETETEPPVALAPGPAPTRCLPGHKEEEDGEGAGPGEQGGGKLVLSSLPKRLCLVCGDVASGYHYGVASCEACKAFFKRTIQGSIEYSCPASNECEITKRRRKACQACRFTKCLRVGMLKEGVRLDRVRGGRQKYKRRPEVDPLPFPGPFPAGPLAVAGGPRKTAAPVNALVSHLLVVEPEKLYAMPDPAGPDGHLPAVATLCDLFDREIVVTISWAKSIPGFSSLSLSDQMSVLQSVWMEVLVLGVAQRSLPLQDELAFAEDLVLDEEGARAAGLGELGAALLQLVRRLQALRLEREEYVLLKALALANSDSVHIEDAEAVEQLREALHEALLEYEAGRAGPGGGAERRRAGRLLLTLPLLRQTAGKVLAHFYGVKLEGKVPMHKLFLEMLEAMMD
# Method in brief: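 Reporter transcript induction was quantified by RT-PCR and capillary electrophoresis of FAM-labelled, HpaI-cut products after 24 h treatment of HepG2 cells carrying transiently transfected GAL4-UAS reporter units and an exogenous ERRa-Gal4 fusion; activity scored as increase over DMSO.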
# [20] = ATG_GAL4_TRANS: Attagene TRANS-FACTORIAL HepG2 Assay for GAL4 (Internal Marker) (AID 2282976; active means hit-call score of the fitted dose curve at least 0.9, where 1 is the maximum); conditions: HepG2 Attagene TRANS GAL4 internal marker reporter
# Method in brief: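 First, HepG2 cells were transfected with reporter units under GAL4-UAS control. Next, they were treated with chemical for 24 h. Finally, RNA was reverse-transcribed, PCR-amplified, FAM-labelled and resolved by capillary electrophoresis, with induction scored against DMSO.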
structure (smiles),measurement,setting,value
CCCCC(CC)COC(=O)CCCCC(=O)OCc1ccccc1 (stereo unspecified),outcome,[1],inactive
same,outcome,[2],inactive
same,AC50,[3],12.4 µM (active)
same,outcome,[4],inactive
same,outcome,[5],inactive
same,outcome,[6],inactive
same,outcome,[7],inactive
same,outcome,[8],inactive
same,outcome,[9],inactive
same,outcome,[10],inactive
same,outcome,[11],inactive
same,outcome,[12],inactive
same,outcome,[13],inactive
same,outcome,[14],inactive
same,outcome,[15],inactive
same,outcome,[16],inactive
Nc1cccc2c(N)cccc12,outcome,[1],inactive
same,outcome,[2],inactive
same,outcome,[3],inactive
same,outcome,[4],inactive
same,outcome,[5],inactive
same,outcome,[6],inactive
same,outcome,[7],inactive
same,outcome,[8],inactive
same,outcome,[9],inactive
same,outcome,[10],inactive
same,outcome,[11],inactive
same,outcome,[12],inactive
same,outcome,[13],inactive
same,outcome,[14],inactive
same,outcome,[17],inactive
same,outcome,[15],inactive
same,outcome,[16],inactive
same,outcome,[18],inactive
CCN(CC)CCNc1ccc(CNC=O)c2sc3ccc(OC)cc3c(=O)c12,outcome,[2],inactive
same,outcome,[3],inactive
same,outcome,[4],inactive
same,outcome,[6],inactive
same,AC50,[7],0.98 µM (active)
same,outcome,[8],inactive
same,outcome,[9],inactive
same,outcome,[10],inactive
same,outcome,[11],inactive
same,outcome,[12],inactive
same,outcome,[13],inactive
same,AC50,[14],0.689 µM (active)
same,AC50,[15],1.05 µM (active)
same,outcome,[19],inactive
same,AC50,[16],0.766 µM (active)
same,AC50,[20],3.36 µM (active)
NC(=O)N(O)[C@@H]1C=C[C@H](Oc2cccc(Oc3ccc(F)cc3)c2)C1,AC50,[2],33 µM (active)
same,AC50,[3],12.9 µM (active)
same,outcome,[4],inactive
same,AC50,[5],18.2 µM (active)
same,outcome,[6],inactive
same,outcome,[7],inactive
same,AC50,[8],18.3 µM (active)
same,outcome,[9],inactive
same,outcome,[10],inactive
same,AC50,[11],33 µM (active)
same,outcome,[12],inactive
same,outcome,[13],inactive
same,AC50,[14],26 µM (active)
same,AC50,[15],11.2 µM (active)
same,outcome,[16],inactive
same,outcome,[18],inactive
Cc1cc(C)c(O)c(C)c1,outcome,[1],inactive
same,outcome,[2],inactive
same,outcome,[3],inactive
same,outcome,[4],inactive
same,outcome,[5],inactive
same,outcome,[6],inactive
same,outcome,[7],inactive
same,outcome,[8],inactive
same,outcome,[9],inactive
same,outcome,[10],inactive
same,outcome,[11],inactive
same,outcome,[12],inactive
same,outcome,[13],inactive
same,outcome,[17],inactive
same,AC50,[15],100 µM (active)
same,outcome,[16],inactive
same,outcome,[18],inactive
CCCCCCCC(=O)O,outcome,[1],inactive
same,outcome,[2],inactive
same,outcome,[3],inactive
same,outcome,[5],inactive
same,outcome,[6],inactive
same,outcome,[7],inactive
same,outcome,[8],inactive
same,outcome,[9],inactive
same,outcome,[10],inactive
same,outcome,[11],inactive
same,outcome,[12],inactive
same,outcome,[13],inactive
same,outcome,[14],inactive
same,outcome,[17],inactive
same,outcome,[15],inactive
same,outcome,[16],inactive
same,outcome,[18],inactive
same,outcome,[20],inactive
COCC(C)O (stereo unspecified),outcome,[2],inactive
same,outcome,[3],inactive
same,outcome,[6],inactive
same,outcome,[7],inactive
same,outcome,[8],inactive
same,outcome,[9],inactive
same,outcome,[10],inactive
same,outcome,[11],inactive
same,outcome,[12],inactive
same,outcome,[13],inactive
same,outcome,[14],inactive
same,outcome,[15],inactive
same,outcome,[19],inactive
same,outcome,[16],inactive
same,outcome,[18],inactive

# Source: PubChem BioAssay (EPA / NIEHS)
